Assay results reported in PubChem BioAssay (Tox21).
Inconclusive results are not listed. Where a call stands in place of a potency, no number is given. A number with no mark means an inactive call. Calls of active or inactive are those of the source. Calls follow the shape of the dose curve; as a rule, active = well fitted inhibition curve with a large enough effect in the repeat runs; inconclusive = weak or mixed curves; inactive = no such curve, though single readings can be large or run the other way.

Biological target: Estrogen receptor (Homo sapiens) (UniProt P03372)
Assay: qHTS assay to identify small molecule antagonists of the estrogen receptor alpha (ER-alpha) signaling pathway using the BG1 cell line in the presence of 0.1 nM 17-beta-estradiol (AID 1259244); also: nearly all actives have a fitted effect of over 50% in size
Conditions: VM7Luc4E2 (BG1) ERE-luciferase, antagonist mode, 0.1 nM E2, 22 h; series mostly up to 42.5 µM
Description: National Center for Advancing Translational Sciences [NCATS]
NIH Chemical Genomics Center [NCGC]
U.S. Environmental Protection Agency [EPA]
National Institutes of Environmental Health Sciences [NIEHS]
National Toxicology Program [NTP]
U.S. Food and Drug Administration [FDA]
Estrogen receptor (ER), a member of the nuclear hormone receptor plays an important role in development, metabolic homeostasis and reproduction. Two subtypes of ER, ER-alpha and ER-beta, have similar expression patterns with some uniqueness in both types. Endocrine disrupting chemicals (EDCs) and their interactions with steroid hormone receptors like ER causes disruption of normal endocrine function. Therefore, it is important to understand the effect of environmental chemicals in ER signaling pathway. For identifying ER antagonists, VM7Luc4E2 cell line was used to screen against Tox21 compound libraries.
VM7Luc4E2 cell line (provided by Denison MS, University of California) endogenously express full-length ER-alpha and is stably transfected with a plasmid containing four estrogen responsive elements (ERE) upstream of a luciferase reporter gene. The current screening for identification of ER-alpha inhibitors against Tox21 compound libraries used lower concentration (0.1 nM) of 17beta-Estradiol as a stimulator.
Tox21 Assay Protocol Summary:
VM7Luc4E2 cells were cultured in phenol red free assay medium containing 10% charcoal stripped FBS for 5 days prior to the assay. The cells were dispensed at 4,000 cells/well in 4 uL of assay medium into white wall/solid-bottom 1536-well plates (Corning Life Sciences, Corning, NY) using a Multidrop Combi (ThermoFisher Scientific, Waltham, MA) dispenser. After the assay plates were incubated at 37C and 5% CO2 for 24 hr, 23 nL of compounds dissolved in DMSO, positive controls or DMSO only was transferred to the assay plates by a Pintool station (Kalypsys, San Diego, CA). The transfer of compounds was followed by the addition of 1 uL of 0.1 nM (final concentration) agonist (17beta-Estradiol)/assay medium using a Flying Reagent Dispenser (FRD, Aurora Discovery, San Diego, CA). The plates were incubated at 37C and 5% CO2 for 22 hr. For luciferase reporter gene assay, 4 uL of ONE-Glo reagent (Promega Corporation, Madison, WI) was added to each well using the FRD and after 30 min incubation at room temperature luminescence intensity was measured using ViewLux plate reader (PerkinElmer, Shelton, CT).
Potency is read from the fitted curve at half-maximal effect.

Estrogen receptor (Homo sapiens), sequence (P03372 whole entry, looked up): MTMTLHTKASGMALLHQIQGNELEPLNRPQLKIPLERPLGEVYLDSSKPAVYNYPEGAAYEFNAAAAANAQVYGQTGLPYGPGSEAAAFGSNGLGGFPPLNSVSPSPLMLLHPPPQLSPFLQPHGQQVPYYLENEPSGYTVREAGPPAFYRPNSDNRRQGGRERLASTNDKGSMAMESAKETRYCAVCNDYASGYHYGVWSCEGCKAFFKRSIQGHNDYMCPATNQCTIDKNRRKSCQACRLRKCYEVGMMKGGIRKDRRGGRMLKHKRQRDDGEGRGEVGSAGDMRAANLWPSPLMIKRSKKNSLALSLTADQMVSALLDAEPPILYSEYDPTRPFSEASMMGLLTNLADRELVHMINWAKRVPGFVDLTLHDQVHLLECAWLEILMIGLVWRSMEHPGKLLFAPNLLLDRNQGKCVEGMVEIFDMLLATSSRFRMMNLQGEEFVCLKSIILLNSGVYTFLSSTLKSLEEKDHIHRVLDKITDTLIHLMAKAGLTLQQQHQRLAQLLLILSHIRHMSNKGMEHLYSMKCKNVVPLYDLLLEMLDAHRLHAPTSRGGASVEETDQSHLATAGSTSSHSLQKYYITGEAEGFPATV

SMILES	Potency	activity change, negative = inhibition
OCCNCc1ccccc1	inactive	–
CCCCCCCCCCCc1ccccc1	inactive	–
O=[N+]([O-])c1ccc2[nH]ncc2c1	inactive	–
NS(=O)(=O)c1ccc(N2CCCCS2(=O)=O)cc1	inactive	–
C[C@@H]1C[C@H]2O[C@@]3(O[C@@H]2C(C)(C)O)[C@H](O)[C@@]2(C)[C@@H]4CC[C@H]5C(C)(C)[C@@H](O[C@@H]6OC[C@@H](O)[C@H](O)[C@H]6O)CC[C@@]56C[C@@]46CC[C@]2(C)[C@@H]13	inactive	–
C[Si](C)(CCCN)O[Si](C)(C)CCCN	inactive	–
C[C@@H](c1ncncc1F)C(O)(Cn1cncn1)c1ccc(F)cc1F (stereo not given in full)	inactive	–
O=C(Cl)c1cc(C(=O)Cl)cc(C(=O)Cl)c1	inactive	–
C=C(C)C(=O)OCC	inactive	–
C=CC(=O)OCCOCCOCCOCCOC(=O)C=C	54.8 µM (active)	–
CCCCCCCCCCCC(=O)OC[C@@H](O)[C@H]1OC[C@H](OCCO)[C@H]1OCCO	inactive	–
O=S(=O)(Oc1ccc(Cl)cc1)c1ccccc1	inactive	–
CN1CCC(=C2c3ccccc3Sc3ccccc32)CC1	inactive	–
CCOC(=O)NCCOc1ccc(Oc2ccccc2)cc1	43.3 µM (active)	–
O=C(O)c1ccc(S(=O)(=O)O)cc1C(=O)O	inactive	–
CC(C)(C)Cl	inactive	–
C#Cc1cccc(Nc2ncnc3cc(OCCOC)c(OCCOC)cc23)c1	inactive	–
NC(N)=NCCC[C@H](N)C(=O)O	–	4.47% [at 8.39 µM]
CCO[Si](CCCCl)(OCC)OCC	inactive	–
COc1ccc2cccc(CCNC(C)=O)c2c1	inactive	–

SMILES	Potency	activity change, negative = inhibition
O=C(OCCCCCCOC(=O)c1ccccc1)c1ccccc1	inactive	–
CCc1c(C(=O)NN2CCCCC2)nn(-c2ccc(Cl)cc2Cl)c1-c1ccc(Br)cc1	inactive	–
O=C(O)C1(C(=O)O)CCC1.[NH2-].[NH2-].[Pt+2]	inactive	–
COc1ccc(C(=O)N2CCN(CC(=O)N3CCOCC3)CC2)cc1	inactive	–
Cc1[nH]c(C)c(Cl)c(=O)c1Cl	inactive	–
CCN(CC)CCNc1ccc(CNC=O)c2sc3ccc(OC)cc3c(=O)c12	inactive	–
CCCCCCCN	inactive	–
O=C(O)C1(C(=O)Nc2ccc(Cl)cc2Cl)CC1	inactive	–
O=C1[C@H]2CCCC[C@H]2C(=O)N1CCCCN1CCN(c2nsc3ccccc23)CC1	inactive	–
CCN(CC)CCNC(=O)c1cc(Br)c(N)cc1OC	inactive	–
Nc1cccc(S(=O)(=O)c2cccc(N)c2)c1	inactive	–
CN(C)CCN(Cc1ccccc1)c1ccccn1	inactive	–
C/C(=C(\CCOP(=O)(O)O)SC(=O)c1ccccc1)N(C=O)Cc1cnc(C)nc1N	–	5.19% [at 8.39 µM]
O=C(Nc1ccc(S(=O)(=O)N2CCOCC2)cc1)c1cc(Cl)ccc1NS(=O)(=O)c1ccc(Cl)s1	inactive	–
CCO[C@H](Cc1ccc(OCCc2ccc(OS(C)(=O)=O)cc2)cc1)C(=O)O	inactive	–
COCC(C)OC(C)=O (stereo not given)	inactive	–
CCCCCCCCCCCCCCCCOS(=O)(=O)O	inactive	–
NCCCN1CCOCC1	inactive	–
NCC(=O)O	inactive	–
N=c1ccn2c(n1)O[C@H]1[C@H](O)[C@@H](CO)O[C@H]12	inactive	–
